Drawing on ChEMBL document CHEMBL1157539, “Thousands of chemical starting points for antimalarial lead identification” (Nature, 2010), this text covers Inhibition for 29 molecules.

Holding throughout (format): functional
The test system of assay [1] is Plasmodium falciparum. Nature of the assay: GSK_TCMDC: Inhibition of Plasmodium falciparum 3D7 in whole red blood cells, using parasite LDH activity as an index of growth. Test compounds present at 2uM.
Assay [2] relates to Plasmodium falciparum. Description: GSK_TCMDC: Inhibition of Plasmodium falciparum Dd2 in whole red blood cells, using parasite LDH activity as an index of growth. Test compounds present at 2uM.
Assay [3] relates to HepG2. Description: GSK_TCMDC: Percent inhibition of human HepG2 cell line. Test compounds present at 10uM.

With `COc1ccc(CNCCCCCCNCCc2ccc(Cl)cc2)cc1OC.Cl`, the figures for the Inhibition in assay [1], in assay [2] and in assay [3] were 96%, 0% and 21%, respectively.
On to `Cc1c(CNCCCNc2nc3ccccc3[nH]2)sc(C(F)F)c1Br.Cl`, for which the Inhibition in assay [1] was determined as 100%; in assay [2], 5%; in assay [3], 9%.
As for `COc1ccc(-c2nc3cc4ccccc4nc3[nH]2)c(OCC(O)CNC(C)C)c1.Cl` (configuration not stated), the figures for the Inhibition in assay [1], in assay [2] and in assay [3] were 98%, 96% and 19%, respectively.
Take `O=C(CCNc1ccnc(NCC2CCCCC2)n1)Nc1ccccc1.O=C(O)C(F)(F)F`: the Inhibition amounted to 95% in assay [1], 48% in assay [2] and 55% in assay [3].
For `O=C(Nc1cccc(-c2ccc(-c3nc4cc(C(F)(F)F)ccc4[nH]3)cc2)c1)c1csnn1`, the Inhibition is 98% in assay [1], 93% in assay [2] and 23% in assay [3].
The corresponding values for `CC(C)CCn1c(Sc2ccc([N+](=O)[O-])cc2C(F)(F)F)nnc1-c1ccccc1Cl` are 99%, 43% and 0%.
As to `Cc1ccc(CNC(=O)[C@H](CCCN)Nc2cc(C)nc(Nc3ccccc3)n2)cc1.O=C(O)C(F)(F)F`, the Inhibition in assay [1] is listed as 90%; in assay [2] it was 0%; in assay [3], 0%.
As to `CCCCCCCN1CCC(CC(=O)Nc2ccnc3ccc(OC)cc23)C(CC)C1` (configuration not stated), the Inhibition amounted to 100% in assay [1], 75% in assay [2] and 14% in assay [3].
For `Cc1noc(-c2ccc3c(c2)CCN(CCC2CCC(NC(=O)c4cc5ccccc5[nH]4)CC2)CC3)n1.Cl` (configuration not stated), the figures for the Inhibition in assay [1], in assay [2] and in assay [3] were 99%, 41% and 21%, respectively.
`CC(C)COc1ccc(Cl)cc1Cc1ccc(-c2nc3cc(CCN4CCCC4)ccc3[nH]2)o1.Cl`: the values for the Inhibition in assay [1], in assay [2] and in assay [3] were 100%, 94% and 34%, respectively.
On to `Cc1nc2c(c(C)nn2C(C)(C)C)c(C)c1CCC(=O)Nc1ccc(CN2CCCC2)cc1`, for which the results for the Inhibition in assay [1], in assay [2] and in assay [3] were 89%, 5% and 1%, respectively.
As for `Br.CCCOc1ccc(OCCCON2C(=N)N=C(N)NC2(C)C)cc1`, the Inhibition in assay [1] was found to be 96%; in assay [2], 94%; in assay [3] it was 59%.
`OC(CNC1CCCCC1)Cn1c2ccc(I)cc2c2cc(I)ccc21` (configuration not stated): the Inhibition is on record as 100% in assay [1], 93% in assay [2] and 10% in assay [3].
The corresponding values for `Cl.N#Cc1ccc2c(c1)CN(CCC1CCC(NC(=O)c3cc4ccccc4cc3N)CC1)CC2` (configuration not stated) are 80%, 52% and 5%.
For `NC(=O)C1CCN(Cc2ccc(-c3ccc(-c4nc5cc(C(F)(F)F)ccc5[nH]4)s3)cc2)CC1.O=C(O)C(F)(F)F`, the Inhibition is recorded as 99% in assay [1], 91% in assay [2] and 22% in assay [3].
For `O=C(NC1CCN(c2ccnc3cc(Cl)ccc23)C1)c1ccccc1F.O=C(O)C(F)(F)F` (configuration not stated), the Inhibition in assay [1] was determined as 100%; in assay [2] it was 71%; in assay [3], 8%.
In the case of `COCn1ncc2cc(-c3cccc(NC(=O)c4csc(NC(C)=O)n4)c3)ccc21`, the Inhibition in assay [1] is on record as 89%; in assay [2], 68%; in assay [3], 0%.
In the case of `NCCNc1ccc([N+](=O)[O-])cc1C(=O)Nc1cccc(Cl)c1`, the Inhibition was determined as 85% in assay [1], 7% in assay [2] and 23% in assay [3].
The corresponding values for `Cc1ccc2sc(N3CCN(C(=O)c4ccc([N+](=O)[O-])o4)CC3)nc2c1C` are 90%, 86% and 0%.
For `CC(C)NCc1ccc(-c2ccc(NC(=O)c3ccc(C#N)cc3)cc2)cc1.O=C(O)C(F)(F)F`, the Inhibition in assay [1] is given as 90%; in assay [2] it was 0%; in assay [3], 23%.
With `Cc1cccc2nc(-c3ccc(-c4ccc(NC(=O)C(C)CN(C)C)cc4)s3)[nH]c12` (configuration not stated), the results for the Inhibition in assay [1], in assay [2] and in assay [3] were 100%, 98% and 23%, respectively.
On the same counts, the results for `Brc1ccccc1CNc1ccnc(NCCn2ccnc2)n1` are 99%, 33% and 72%.
Regarding `CCN1CCN(c2cc(C)c3cc(NC(=O)c4cccc(Cl)c4)ccc3n2)CC1`, the Inhibition in assay [1] is listed as 100%; in assay [2] it was 58%; in assay [3], 4%.
With `COc1ccc(C=CC(=O)Nc2ccc(N3CCCC3)cc2)cc1.Cl`, the Inhibition is listed as 81% in assay [1], 9% in assay [2] and 0% in assay [3].
For the molecule `CCC(CC)(Cc1ccccc1)NC(=O)[C@H](CC1CCCCC1)Nc1ccc(C#N)c2ccccc12.O=C(O)C(F)(F)F`, the Inhibition in assay [1] is recorded as 95%; in assay [2], 76%; in assay [3] it was 4%.
As for `COc1ccc(CNCC2CCC(CNCCc3ccccc3)CC2)cc1Cl` (configuration not stated), the Inhibition in assay [1] is 100%; in assay [2], 29%; in assay [3] it was 23%.
On to `CN(C)Cc1cccc(-c2ccc(NC(=O)c3ccc4c(=O)n(CCN5CCCCC5)cnc4c3)cc2)c1`, for which the results for the Inhibition in assay [1], in assay [2] and in assay [3] were 100%, 67% and 23%, respectively.
As for `O=C(C=Cc1ccc(Cl)c(Cl)c1)NCCCCCN1CCC(CCNC(=O)c2sc3ccccc3c2Cl)CC1`, the figures for the Inhibition in assay [1], in assay [2] and in assay [3] were 88%, 6% and 27%, respectively.
As to `Cc1cccc2nc(-c3cccc(-c4ccc(CNCCNC(=O)c5ccnn5C)cc4)c3)[nH]c12.O=C(O)C(F)(F)F`, the Inhibition is given as 100% in assay [1], 100% in assay [2] and 21% in assay [3].

Usually Inhibition stands for the share of the control response that was lost under treatment.
